The list shows a part of the results. Activity calls are given as the source filed them.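 The calls were made as follows: active = mean inhibition across replicates of at least 20% with every single replicate also at 20% or more; inconclusive = mean inhibition at least 20% but some replicate falls below 20%; inactive = mean inhibition under 20% and not all replicates reach it.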
The compounds below were run on PglD UDP-4-amino-sugar N-acetyltransferase (Campylobacter jejuni) (assay: inhibition of C. jejuni PglD N-acetyltransferase – biochemical, DTNB absorbance, single point, cherry-picked samples, confirmation (AID 743156;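 also: initial rate of CoA release by acetyl transfer from AcCoA to the UDP-4-amino sugar; 0% = median of neutral control wells and 100% = median of positive control wells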)). Conditions: Purified C. jejuni PglD, DTNB absorbance 412 nm; at 20 µM; hits give high values.

| SMILES | inhibition |
| --- | --- |
| O=C(NCc1ccncc1)C1CCN(C(=O)c2cccc(Cl)c2)CC1 | 2.21% (inactive) |
| O=C(Nc1ccc(Sc2ccc(Br)cc2)cc1)c1ccco1 | 11.2% (inactive) |
| CCOc1ccc(OCc2ccc(C(=O)N(C)c3ccccc3)o2)cc1 | 1.37% (inactive) |
| Cc1ccc(S(=O)(=O)N2CCC(C(=O)NCC3CCCO3)CC2)cc1 (configuration not stated) | -10.7% (inactive) |
| C=CC1=C(C(=O)O)N2C(=O)[C@@H](NC(=O)/C(=N/OCC(=O)O)c3csc(N)n3)[C@H]2SC1 | 37.4% (active) |
| CC(NC(=O)c1ccc(Cl)cc1)C(=O)N1CCCCC1 (configuration not stated) | 0.85% (inactive) |
| CC(C)CCNC(=O)c1ccc2c(Cl)c3c(nc2c1)CCC3 | 2.89% (inactive) |
| CC(C)(C)c1ccc(CN2C(=O)c3ccccc3S2(=O)=O)cc1 | 2.98% (inactive) |
| CCCCC(=O)Nc1ccc(C(=O)NCCCn2ccnc2)cc1 | -0.586% (inactive) |
| Cc1ccc(NC(=O)CNCc2ccccn2)cc1S(=O)(=O)N(C)C | -5.07% (inactive) |
| O=S1(=O)CC(NCc2ccccc2)C(Nc2ccc(Cl)cc2)C1 (configuration not stated) | -7.57% (inactive) |
| CCCOc1ccc(F)cc1-c1cc(C(=O)Nc2ccc(F)cc2)[nH]n1 | 3.61% (inactive) |
| C=CCOC(=O)C1=C(C)NC(SCC(=O)OCC)=C(C#N)C1c1ccc(C)cc1 (configuration not stated) | 0.793% (inactive) |
| CSc1ccc(S(=O)(=O)NCc2ccc(Cl)cc2)cc1 | 3.66% (inactive) |
| Cc1ccc(C2=C/C(=C\c3cccnc3)C(=O)O2)cc1 | 7.97% (inactive) |
| CC(=O)Nc1ccc(OC(=O)COc2ccc(Br)cc2)cc1 | 1.84% (inactive) |
| COc1ccc(NC(=O)C2=NNC(=O)CC2)cc1S(=O)(=O)N1CCCCC1 | -3.63% (inactive) |

— PubChem BioAssay AID743156 (Broad Institute, 2013)
